In PubChem BioAssay AID504332 (National Center for Advancing Translational Sciences (NCATS), 2011):
The campaign covered roughly 350,000 compounds. About 31,000 (8.9%) were called active. About 15% were inconclusive and are not listed. The call rests on the fitted dose curve; in most records, active means well fitted inhibition curve with a large enough effect; inconclusive means small, poorly fitted or top-dose-only effect; inactive means no such curve, though single readings can be large or run the other way. The full list was thinned out, with actives kept by preference.

Biological target: Histone-lysine N-methyltransferase EHMT2 (Homo sapiens) (UniProt Q96KQ7)
Sequence (Q96KQ7 913-1193 limits assumed): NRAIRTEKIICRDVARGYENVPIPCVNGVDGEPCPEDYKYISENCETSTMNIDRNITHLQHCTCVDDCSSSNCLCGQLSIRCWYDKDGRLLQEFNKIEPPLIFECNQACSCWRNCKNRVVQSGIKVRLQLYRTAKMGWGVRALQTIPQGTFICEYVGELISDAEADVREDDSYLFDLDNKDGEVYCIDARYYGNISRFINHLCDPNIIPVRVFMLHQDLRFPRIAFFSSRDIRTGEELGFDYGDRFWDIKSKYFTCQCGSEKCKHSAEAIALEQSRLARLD
Test: qHTS Assay for Inhibitors of Histone Lysine Methyltransferase G9a; further: nearly all actives have a fitted effect of over 75% in size
Details: G9a H3K9 monomethylation, AlphaScreen, 2 h; series mostly up to 59 µM; activity, negative = inhibition: at the top concentration
How it was run: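 Quantitative HTS format: methyltransferase activity on a biotin-tagged H3K9 peptide is measured by AlphaScreen, using a rabbit anti-monomethyl-H3K9 antibody with streptavidin donor and anti-IgG acceptor beads. Final levels are 20 nM enzyme, 500 nM peptide, 20 uM SAM; 2 h RT.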
On the % scale 0 is the no-effect control and ±100 the full control effect; potency means the concentration at half of the fitted maximal effect.

activity, negative = inhibition, inactive:
CC(C)Sc1oc(-c2cccs2)nc1S(=O)(=O)c1ccc(Cl)cc1 12.9%
COc1ccccc1C(CNC(=O)c1ccc(C)c(S(=O)(=O)N2CCCCC2)c1)N(C)C (centres undefined) 24.7% [at 12.7 µM]
C/C(=N\NC(=O)c1nc(C)cc(C)n1)c1ccccc1 5.99%
O=C(CNc1cccc(S(=O)(=O)N2CCCCC2)c1)Nc1ccccc1F 14.7% [at 12.7 µM]
Cc1ccc(OCCNC(=O)CNC(=O)c2ccc(C)c(C)c2)cc1 24.7% [at 2.33 µM]
CCOCCCNCc1cc(Br)ccc1OCC 1.6% [at 12.7 µM]
O=C(NC1CCN(Cc2ccccc2)CC1)c1c(F)cccc1F 17.9%
COc1ccccc1CCNC(=O)c1cccn1-c1nnc(N2CCCCC2)s1 -7.53%
Cn1c(C(=O)N2CCCC(C(=O)NCc3ccccc3)C2)cc2sccc21 (centres undefined) -0.912%
O=C(CCN1CCN(C/C=C/c2ccccc2)CC1)Nc1cccc(F)c1 -7.7% [at 102 µM]
COc1cc(-c2noc(-c3ccc(N4CCCC4)c([N+](=O)[O-])c3)n2)cc(OC)c1OC -34%
CCCCN(C(=O)c1ccc(S(=O)(=O)N2CCOCC2)cc1)C1CCS(=O)(=O)C1 (centres undefined) 4.15% [at 0.501 µM]
COc1cccc(CNC(=O)C(=O)NCCC2CCCCN2S(=O)(=O)c2ccc(C)cc2)c1 (centres undefined) 0.971% [at 0.501 µM]
COc1ccc(Cc2nnc(NC(=O)c3ccc(OC)cc3OC)s2)cc1 -7.06% [at 0.501 µM]
COc1ccccc1C1/C(=C(/O)c2ccc(C)cc2)C(=O)C(=O)N1Cc1ccco1 (centres undefined) -8.27%
CCCCN1C(=O)/C(=C/C=C2/C=Cc3ccccc3N2CC)SC1=S 7.58% [at 102 µM]
CN1C(=O)c2[nH]nc(-c3ccc(F)cc3)c2C1c1ccccn1 (centres undefined) -3.23%
COc1ccc(NC(=O)CSc2nc3ccccc3c(=O)n2C)cc1 7.85% [at 0.501 µM]
Cc1cc(C)nc(N/N=C/c2ccc([N+](=O)[O-])o2)n1 -49.2% [at 102 µM]
COc1ccc(C)cc1NC(=O)CCc1c(C)nn(-c2ccc(N3CCOCC3)nn2)c1C -3.72%
Cc1cccc(NC(=S)Nc2ccc(Cl)c(Cl)c2)c1 2.94% [at 102 µM]
Cc1ccc(C(=O)Nc2nnc(-c3cccs3)s2)cc1C -1.27% [at 12.7 µM]
Cc1ccc(C)c(N2CCN(C(=O)Cn3ncn4cccc4c3=O)CC2)c1 -1.09% [at 102 µM]
Cc1ccc(S(=O)(=O)N2CCN(C(=O)N3CCOCC3)CC2)c(C)c1 11.4% [at 102 µM]
CC(=O)c1cccc(OCc2cc(C(=O)NC(C)Cc3cccnc3)no2)c1 (centres undefined) 10.3% [at 102 µM]
CCOC(=O)C1CCCN(C(=O)c2ccc(C)c(S(=O)(=O)N3CCCCC3)c2)C1 (centres undefined) 38.4% [at 12.7 µM]
Cc1ccc(CCNC(=O)c2ccc3c(c2)N(Cc2cc(C)ccc2C)C(=O)c2ccccc2S3=O)cc1 (centres undefined) -23.3%
CCOC(=O)CNc1nc(Cl)nc(Nc2ccccc2)n1 -16.2% [at 102 µM]
CCOCCCNC(=O)c1c(NC(=O)c2nc(SC)ncc2Cl)sc2c1CCCC2 -0.0709%
CCN(CC(=O)Nc1c(F)cccc1F)C(=O)c1ccc(S(=O)(=O)N2CCCCC2)cc1 0.134% [at 12.7 µM]
Cc1ccc(NC(=O)C(=O)NCC(c2cccnc2)N2CCOCC2)cc1 (centres undefined) 8.4%
COc1ccc(-c2c(C)nn3c(N4CCC(C(=O)NCCC(C)C)CC4)cc(C)nc23)cc1OC 5.73%
CC(=O)Nc1cc(C(=O)NCc2ccc(F)cc2Cl)ccc1Sc1ccc(Cl)cc1 -3.69%
CC(C)c1cc(C(=O)O)on1 7.05%
COc1ccc(NC(=O)CSc2nc3ncccc3[nH]2)c(OC)c1 5.44%
Cc1occc1-c1nnc(SCC(=O)NC2CCCCC2)o1 9.17% [at 12.7 µM]
COc1ccc(Cl)cc1S(=O)(=O)N1CCC(O)(c2ccc(Cl)cc2)CC1 39.4%
Cn1nccc1C(=O)NC1CCCc2c1cnn2-c1ccccc1F (centres undefined) 16.6% [at 0.501 µM]
O=C(Nc1ccc2c(c1)OCCO2)c1ccc(Cl)c(S(=O)(=O)N2CCCCC2)c1 -22.9% [at 12.7 µM]
Cc1cc(=O)[nH]c(SCC(N)=O)c1C#N 9.52% [at 2.33 µM]
CNC(=O)C(=O)N/N=C/c1ccccn1 -131% [at 12.7 µM]
COc1cccc(NC(=O)CN2C(=O)c3ccccc3Sc3ncccc32)c1 -3.8%
COc1ccc(S(=O)(=O)N(C)CC(=O)N2CCCC2)cc1Cl -5.71% [at 102 µM]
COc1ccc(S(=O)(=O)NCc2ccc(C(=O)N(C)Cc3ccco3)cc2)cc1 -7.57% [at 102 µM]
O=C(CSc1nncs1)NC1CCCc2ccccc21 (centres undefined) 3.13% [at 102 µM]
FC(F)(F)c1cc(-c2ccco2)nc(N2CCOCC2)n1 -0.688%
CC1CCN(S(=O)(=O)c2ccc3c(c2)N(CC(=O)NCc2ccccc2Cl)C(=O)CO3)CC1 18.5%
Cc1cccc(NC(=O)CSc2nc3c(oc4ccccc43)c(=O)n2-c2ccc(F)cc2)c1 4.81%
Cc1nnnn1/C(=C\c1ccccc1)C(=O)OCC(=O)N1CC2(C)CC1CC(C)(C)C2 (centres undefined) -22.1%
COc1ccccc1NC(=O)C1CCCN1S(=O)(=O)c1ccc(Cl)cc1 (centres undefined) 34.2% [at 102 µM]

Potency, active:
Cc1cccc(NC(=O)c2nc(S(=O)(=O)Cc3ccccc3)ncc2Cl)c1 39.8 µM
COc1cc(NC(=S)N2CCCC(C)C2)cc(OC)c1OC (centres undefined) 50.1 µM
CCn1c(SC)nc(O)c(C(c2ccc(OC)c(O)c2)c2c(O)nc(SC)n(CC)c2=O)c1=O 10 µM
NS(=O)(=O)c1ccc(CCNc2nc(C(F)(F)F)nc3ccccc23)cc1 70.8 µM
Cc1ccc(C(C)C)cc1OCC(=O)Nc1ccccc1N1CCCC1 79.4 µM
CNC(=O)COc1ccc(S(=O)(=O)Nc2ccccc2)cc1 50.1 µM
O=C(COC(=O)c1ccc(F)cc1F)Nc1ncccn1 35.5 µM
O=C(CN1CCN(c2ccc(Cl)cc2)CC1)c1ccccc1 8.91 µM
COc1ccc(-c2cn(-c3ccc(OC)cc3)c(=S)[nH]2)cc1 1.41 µM
O=C(CN1CCSCC1)N/N=C/c1ccc(F)cc1F 15.8 µM
c1ccc(COc2nsnc2N2CCOCC2)cc1 14.1 µM
CCSc1ccccc1C(=O)Nc1ccc2c(c1)OCO2 3.98 µM
C[n+]1ccccc1C1CCCC/C1=N\Nc1ccc([N+](=O)[O-])cc1[N+](=O)[O-] (centres undefined) 2 µM
Cc1ccc2nc(NC(=O)CSc3nc(=O)n(CCCN(C)C)c4c3CCC4)sc2c1 39.8 µM
